PubChem BioAssay (NCATS)
The source made the active and inactive calls. Calls come from the whole dose curve; as a rule, active = well fitted inhibition curve with a large enough effect; inconclusive = small, poorly fitted or top-dose-only effect; inactive = no such curve, though single readings can be large or run the other way.

Experiment: qHTS assay for measurement of the activity of small molecule inhibitors on Zika virus induced Caspase-3 activity in human astrocytoma cells (AID 1224859);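 note: plate controls were ZIKV-infected untreated cells for no effect and uninfected cells for full effect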
Conditions: SNB-19 ZIKV-induced caspase-3/7, luminescence, 6 h; series mostly up to 45.7 µM
Outline: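 SNB-19 astrocytoma cells, 250/well, pretreated 1 h with compounds, then Zika virus at 2 FFU/cell for 6 h at 37 C; Caspase-Glo 3/7 luminescence after 30 min; percent inhibition normalised to uninfected and infected controls.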

Compound | outcome | activity change, negative = inhibition
CN1CCN(C2Cc3ccccc3Sc3ccc(Cl)cc32)CC1 (centres undefined) | inactive | 
COc1ccccc1O | inactive | 
CC(=O)NC(Cc1ccccc1)C(=O)O (centres undefined) | inactive | 
C[C@H]1O[C@@H](n2cc(F)c(=O)[nH]c2=O)[C@H](O)[C@@H]1O | inactive | 
CC(=O)c1ccc2c(c1)N(CCCN(C)C)c1ccccc1S2 | inactive | 
CCCCN(CCCC)CCCOC(=O)c1ccc(N)cc1 | inactive | 
NS(=O)(=O)c1cc2c(cc1Cl)NC(CSCc1ccccc1)=NS2(=O)=O | inactive | 
COc1ccc2cc1Oc1cc3c(cc1OC)CC[N+](C)(C)[C@H]3Cc1ccc(cc1)Oc1c(OC)c(OC)cc3c1[C@@H](C2)[N+](C)(C)CC3 | inactive | 
CCCCOC(=O)c1ccc(O)cc1 | inactive | 
CC[N+](CC)(CC)CCOc1ccc(/C=C/c2ccccc2)cc1 | inactive | 
N[C@H](C(=O)O)c1ccc(O)cc1 | inactive | 
C[C@H](N)[C@H](O)c1cccc(O)c1 | inactive | 
CCN(CC)C(=O)Nc1ccc(OCC(O)CNC(C)(C)C)c(C(C)=O)c1 (centres undefined) | inactive | 
CCCCN1CCCC[C@H]1C(=O)Nc1c(C)cccc1C | inactive | 
O=C1NC(=O)[C@@]2(CCOc3ccc(F)cc32)N1 | inactive | 
CC(C)(O)c1ccccc1CC[C@@H](SCC1(CC(=O)O)CC1)c1cccc(/C=C/c2ccc3ccc(Cl)cc3n2)c1 | inactive | 
CCOc1ccc2ccccc2c1C(=O)N[C@@H]1C(=O)N2[C@@H]1SC(C)(C)[C@@H]2C(=O)O | inactive | 

Compound | outcome | activity change, negative = inhibition
COc1cc(C)c(Cc2cnc(N)nc2N)cc1OC | inactive | 
C[C@@H]1CN(c2c(F)c(F)c3c(=O)c(C(=O)O)cn(C4CC4)c3c2F)C[C@H](C)N1 | inactive | 
C[C@](N)(Cc1ccc(O)cc1)C(=O)O | inactive | 
c1ccc2c(CC3=NCCN3)cccc2c1 | inactive | 
O=C1OC(OC(=O)c2cccnc2Nc2cccc(C(F)(F)F)c2)c2ccccc21 (centres undefined) | inactive | 
CC1(C)OC(=O)NC1=O | inactive | 
CN1CCOC(c2ccccc2)c2ccccc2C1 (centres undefined) | inactive | 
CCN(CC)CCSC(=O)C(c1ccccc1)c1ccccc1 | inactive | 
CCCCCCCCCCCCOS(=O)(=O)O | inactive | 
O=C(O)c1ccccn1 | inactive | 
C[C@@H]1CCN(C(=O)[C@H](CCCN=C(N)N)NS(=O)(=O)c2cccc3c2NC[C@H](C)C3)[C@@H](C(=O)O)C1 | inactive | 
NC(=O)NC(=O)Cc1ccccc1 | inactive | 
CCN(CC)CCNC(C(=O)OCCC(C)C)c1ccccc1 (centres undefined) | inactive | 
Cc1cccc(C)c1NC(=O)CN(CC(=O)O)CC(=O)O | inactive | 
CCOC(=O)[C@H](CCc1ccccc1)N[C@@H](C)C(=O)N1C(=O)N(C)C[C@H]1C(=O)O | inactive | 
CN1CCCCC1CCN1c2ccccc2Sc2ccc(S(C)=O)cc21 (centres undefined) | inactive | 
NCCNCCNCCNCCN |  | 14.1% [at 9.06 µM] (inactive)
